# Measured values published in PubChem BioAssay AID720551 (National Center for Advancing Translational Sciences (NCATS), 2013).
# In all, about 340,000 compounds went through this assay and about 1,300 (0.38%) were called active. What follows is part of a selection rich in actives, with near analogues and random picks from the rest. Unmarked numbers belong to inactive results.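 How the source made its calls: active means maximum activity change below -70%; inconclusive means maximum activity change between -70% and -50%; inactive means maximum activity change above -50%.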
# Molecular target: Voltage-gated inwardly rectifying potassium channel KCNH2 (Homo sapiens) (UniProt Q12809)
# Test: qHTS for Inhibitors of KCHN2 3.1: Wildtype qHTS
# Settings: U2OS, BacMam KCNH2, thallium flux FluxOr; at 1.84 µM; active compounds read low
# Description: Many antipsychotic drugs that inhibit the neurotransmitter dopamine also bind to hERG1 channel which might help explain their antipsychotic activity but also produces cardiac side effects. The discovery of the novel KCNH2 3.1 isoform offers a potential new target for the development of antipsychotic drugs without cardiac side effects. This proposal will use a high throughput thallium flux assay developed for KCNH2 to screen compounds that modulate the activity of KCNH2 3.1. The wild type KCNH2 channel will also be screened in parallel to help define the selective modulators of this KCNH2 3.1 potassium channel. The resulting compounds will be validated in electrophysiology experiments. The availability of animal models will allow future testing in vivo for effects on memory and other aspects of animal physiology linked with psychosis. NIH Chemical Genomics Center [NCGC] NIH Molecular Libraries Probe Centers Network [MLPCN] MLPCN Grant: MH096539 Assay Submitter (PI): James Barrow, Johns Hopkins University, Lieber Institute for Brain Development
# U2OS cells were resuspended in cell media containing 10% fetal calf serum (FCS) at a concentration of 2 million cells / mL. The solution was treated with the Wild-type virus at 2.03 x 10^8 / mL and allowed to incubate at room temperature in the dark. After 4 hours of incubation, DMEM + 10% fetal bovine serum (FBS) was added to the cell solution. Three microliter was then dispensed into a 1536 tissue culture treated black assay plates which were incubated overnight at 37 C. Two microliter of loading buffer (HBSS + HEPES + Red40 dye quencher + FluxOr dye) was added and the assay plates were incubated for 45 min at room temperature in the dark. […] A stimulation buffer was added to the plate and the second kinetic read (2 min) was obtained. The rate constant was calculated from the kinetic reads and normalized to the positive and negative DMSO controls.
# On the % scale 0 is the no-effect control and ±100 the full control effect.
# Voltage-gated inwardly rectifying potassium channel KCNH2 (Homo sapiens), sequence (Q12809 whole entry, looked up): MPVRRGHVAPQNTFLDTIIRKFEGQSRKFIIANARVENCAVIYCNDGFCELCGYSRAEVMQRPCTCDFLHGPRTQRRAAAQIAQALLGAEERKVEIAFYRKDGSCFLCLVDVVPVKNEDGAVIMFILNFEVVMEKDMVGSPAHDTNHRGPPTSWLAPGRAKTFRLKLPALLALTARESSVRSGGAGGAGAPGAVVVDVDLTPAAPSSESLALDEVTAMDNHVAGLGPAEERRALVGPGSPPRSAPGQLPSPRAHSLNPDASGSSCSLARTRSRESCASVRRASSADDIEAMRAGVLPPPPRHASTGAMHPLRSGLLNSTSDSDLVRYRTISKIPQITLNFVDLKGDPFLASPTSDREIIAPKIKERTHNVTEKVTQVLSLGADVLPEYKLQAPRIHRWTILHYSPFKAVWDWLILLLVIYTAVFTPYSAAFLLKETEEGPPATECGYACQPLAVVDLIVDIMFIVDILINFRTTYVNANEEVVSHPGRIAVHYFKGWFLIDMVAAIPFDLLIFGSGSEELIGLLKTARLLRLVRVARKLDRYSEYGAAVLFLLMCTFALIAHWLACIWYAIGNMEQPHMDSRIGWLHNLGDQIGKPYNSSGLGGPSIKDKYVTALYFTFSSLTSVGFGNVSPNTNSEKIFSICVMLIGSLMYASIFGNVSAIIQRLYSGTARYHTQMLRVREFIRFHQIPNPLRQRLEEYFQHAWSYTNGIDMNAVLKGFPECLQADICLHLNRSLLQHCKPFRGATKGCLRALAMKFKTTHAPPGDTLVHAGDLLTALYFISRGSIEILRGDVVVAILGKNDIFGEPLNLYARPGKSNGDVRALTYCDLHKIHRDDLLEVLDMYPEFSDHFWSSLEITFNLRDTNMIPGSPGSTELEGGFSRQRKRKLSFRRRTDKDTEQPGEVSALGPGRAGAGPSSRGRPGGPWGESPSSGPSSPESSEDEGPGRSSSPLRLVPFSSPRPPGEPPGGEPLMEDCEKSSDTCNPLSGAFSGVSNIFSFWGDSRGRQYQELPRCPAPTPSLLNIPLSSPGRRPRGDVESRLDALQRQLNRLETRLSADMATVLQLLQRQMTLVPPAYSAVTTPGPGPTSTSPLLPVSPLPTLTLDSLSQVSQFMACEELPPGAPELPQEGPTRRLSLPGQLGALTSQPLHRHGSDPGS
row,Compound,activity change
1,CC(=NCC1CCCO1)c1c(O)n(-c2ccccc2)c(=O)[nH]c1=O (stereo not given),-12.8%
2,NCC(O)c1ccc(O)cc1 (stereo not given),2.77%
3,CNC(=O)O/N=C(\N)Cc1csc2ccc(Cl)cc12,-2.66%
4,NCCc1ccc(S(=O)(=O)F)cc1,-7.95%
5,CC(Cc1ccccc1)NCCC(c1ccccc1)c1ccccc1 (stereo not given),-106% (active)
6,O=Cc1cn(Cc2ccc(F)cc2Cl)c2ccccc12,0.945%
7,CC1(C)Cc2c(C#N)c(N3CCNCC3)nc(-c3ccco3)c2CS1,-1.97%
8,CCOC(=O)C1(CCc2ccccc2)CCN(Cc2ccco2)CC1,-42.5%
9,CCOC(=O)C1(Cc2ccc(Cl)cc2)CCN(C(C)CCn2cccn2)CC1 (stereo not given),-90.9% (active)
10,O=C1NC(=O)C(CCOc2ccccc2)(CCc2ccccc2)C(=O)N1,-6.81%
